Test results from PubChem BioAssay (Tox21).
Records with an inconclusive call do not appear. Where a call stands in place of a potency, no number is given. Unmarked numbers belong to inactive results. The source made the active and inactive calls. Calls come from the whole dose curve.

Biological target: 5-hydroxytryptamine receptor 2A (Homo sapiens) (UniProt P28223)
Experiment: 5-hydroxytryptamine receptor 2A (HTR2A) small molecule agonists, cell-based qHTS assay (AID 1963587); note: nearly all actives have a fitted effect of over 30% in size
Conditions: HTR2A-CHO cells, calcium flux fluorescence, agonist mode; series mostly up to 76.8 µM
From the text: National Center for Advancing Translational Sciences [NCATS]
Division of Preclinical Innovation [DPI]
U.S. Environmental Protection Agency [EPA]
National Institutes of Environmental Health Sciences [NIEHS]
National Toxicology Program [NTP]
U.S. Food and Drug Administration [FDA]
The HTR2A receptor is a subtype of the 5-HT2 receptor that belongs to the serotonin receptor family and is a G protein-coupled receptor (GPCR). The HTR2A-CHO cell line stably expressing human 5-hydroxytryptamine receptor 2A (HTR2A) can be used for screening agonists of interactions between 5-HT2 and its ligands. The HTR2A-CHO calcium flux assay is a homogeneous fluorescence-based assay for detecting the intracellular calcium level using FDSS kinetic plate reader system.
HTR2A-CHO cells were dispensed at 2000 cells/3uL/well in 1536-well black-clear bottom plates using a Multidrop Dispenser. After the assay plates were incubated at a 37 C/5% CO2 incubator for 18 h, 3 uL of Dye Loading Buffer was transferred to the assay plate by a Flying Reagent Dispenser. The assay plates were incubated at 37 C for 1h. For agonist mode, 23 nL of compounds dissolved in DMSO, positive controls or DMSO only was transferred to the assay plate by a pin tool. The fluorescence intensity in the plates was measured using FDSS 7000EX kinetic plate reader for 2 min at 1 sec intervals.
Potency is the fitted concentration of half-maximal effect.

Chain of 5-hydroxytryptamine receptor 2A (Homo sapiens) (P28223 whole entry, looked up): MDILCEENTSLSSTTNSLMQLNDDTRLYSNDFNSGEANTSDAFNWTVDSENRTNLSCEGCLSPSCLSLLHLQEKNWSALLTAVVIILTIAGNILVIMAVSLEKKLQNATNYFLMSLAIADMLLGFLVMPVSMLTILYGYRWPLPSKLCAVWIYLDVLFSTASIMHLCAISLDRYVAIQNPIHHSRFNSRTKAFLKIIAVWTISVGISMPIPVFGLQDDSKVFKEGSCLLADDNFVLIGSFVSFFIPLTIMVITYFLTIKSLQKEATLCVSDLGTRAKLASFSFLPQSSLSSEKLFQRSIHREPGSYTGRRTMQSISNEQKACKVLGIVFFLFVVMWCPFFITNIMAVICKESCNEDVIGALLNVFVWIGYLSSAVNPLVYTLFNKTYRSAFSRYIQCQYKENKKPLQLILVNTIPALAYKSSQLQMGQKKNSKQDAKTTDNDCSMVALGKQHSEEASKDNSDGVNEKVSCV

Question: For `CCN(CCC#N)c1ccc(N=Nc2ccc([N+](=O)[O-])cc2)cc1`, which Potency is on record?
Answer: inactive

Question: How did the Potency turn out when `CC1=CC(=O)CC(C)(C)C1(O)/C=C/C(C)=C\C(=O)O` (stereo not given) was run?
Answer: inactive

Question: `CCOC(=O)[C@H](C)O` was tested. Which Potency did it give?
Answer: inactive

Question: With `NS(=O)(=O)c1cc2c(cc1C(F)(F)F)NCNS2(=O)=O` as the compound, how does the Potency read?
Answer: inactive

Question: Which Potency does the source give for `CCC1CO1` (stereo not given) here?
Answer: inactive

Question: `CCOC(=O)c1ccccc1O` was tested. Which Potency did it give?
Answer: inactive

Question: `CC1CCc2cc(F)cc3c(=O)c(C(=O)O)cn1c23` (stereo not given) was tested. Which Potency did it give?
Answer: inactive

Question: For `Nc1cccc(S(=O)(=O)O)c1`, which Potency is on record?
Answer: inactive

Question: With `CNc1ccc(O)cc1` as the compound, how does the Potency read?
Answer: inactive

Question: `Cc1nc2n(c(=O)c1CCN1CCC(c3noc4cc(F)ccc34)CC1)CCC[C@H]2O` was tested. Which activation did it give?
Answer: -9.85% [at 15.9 µM]

Question: `O=Cc1cccc(Br)c1` was tested. Which Potency did it give?
Answer: inactive

Question: With `CCOC(=O)c1cccnc1` as the compound, how does the Potency read?
Answer: inactive

Question: `CCN(CC)CC(=O)Nc1c(C)cccc1C(=O)OC` was tested. Which Potency did it give?
Answer: inactive

Question: For `CN(C)CCCCl`, which Potency is on record?
Answer: inactive

Question: For `CC(C)(C)c1cc(CCC(=O)NCCCCCCNC(=O)CCc2cc(C(C)(C)C)c(O)c(C(C)(C)C)c2)cc(C(C)(C)C)c1O`, which Potency is on record?
Answer: inactive

Question: `NS(=O)(=O)c1ccc(Cl)c(S(N)(=O)=O)c1` was tested. Which Potency did it give?
Answer: inactive

Question: How did the Potency turn out when `CCN1CCCC1CN` (stereo not given) was run?
Answer: inactive

Question: Which Potency does the source give for `CC(C)(C)C(=O)O` here?
Answer: inactive

Question: How did the Potency turn out when `CC(O)CN(CCCN(C)C)CCCN(C)C` (stereo not given) was run?
Answer: inactive

Question: For `O=c1[nH]cccc1O`, which Potency is on record?
Answer: inactive

Question: Which Potency does the source give for `COc1ccc(OC)c(NC(=O)CC(C)=O)c1` here?
Answer: inactive

Question: How did the Potency turn out when `CCc1cccc(CC)c1N(COC)C(=O)CS(=O)(=O)O` was run?
Answer: inactive

Question: With `CCCCCN(CCCCC)C(=O)C(CCC(=O)O)NC(=O)c1ccc(Cl)c(Cl)c1` (stereo not given) as the compound, how does the Potency read?
Answer: inactive

Question: `Cc1cccc2nccnc12` was tested. Which Potency did it give?
Answer: inactive

Question: Which Potency does the source give for `c1ccc2c(CC3=NCCN3)cccc2c1` here?
Answer: inactive

Question: Which Potency does the source give for `CC(=O)c1ccc(C(C)=O)cc1` here?
Answer: inactive

Question: With `CC(=O)NC(=O)c1ccccc1O` as the compound, how does the Potency read?
Answer: inactive

Question: With `Oc1c(Br)cc(Br)c2cccnc12` as the compound, how does the Potency read?
Answer: inactive

Question: Which Potency does the source give for `CN1CCN(c2cc3c(cc2F)c(=O)c(C(=O)O)cn3-c2ccc(F)cc2)CC1` here?
Answer: inactive

Question: How did the Potency turn out when `CCOC(=O)CCCCCCCCC(=O)OCC` was run?
Answer: inactive

Question: Which Potency does the source give for `CC(c1cc(C(C)(C)C)cc(C(C)(C)C)c1O)c1cc(C(C)(C)C)cc(C(C)(C)C)c1O` here?
Answer: inactive

Question: `CC1=C2[C@H](/C=C(\C)C(=O)O)CC[C@@H](C)[C@H]2CC1` was tested. Which Potency did it give?
Answer: inactive

Question: `C(=C/c1ccccc1)/c1ccccc1` was tested. Which Potency did it give?
Answer: inactive

Question: `CC(C)(C)C1(CCc2ccc(Cl)cc2)CO1` (stereo not given) was tested. Which Potency did it give?
Answer: inactive

Question: How did the Potency turn out when `CCCC(=O)c1cc(O)c(O)cc1O` was run?
Answer: 436 nM (active)

Question: For `O=C1c2ccccc2C(=O)N1CO`, which Potency is on record?
Answer: inactive

Question: How did the Potency turn out when `C[N+]1(CC2COC(c3ccccc3)(C3CCCCC3)O2)CCCCC1` (stereo not given) was run?
Answer: inactive

Question: For `CC(C)SCc1ccco1`, which Potency is on record?
Answer: inactive

Question: `C=COCC1CCC(CO)CC1` (stereo not given) was tested. Which Potency did it give?
Answer: inactive

Question: `CCOC(=O)C(C)O` (stereo not given) was tested. Which Potency did it give?
Answer: inactive
